In the supplement of paper PMC4840960 one finds myelination data, which are given here for 30 compounds.

Each structure is given as a SMILES string.

In the test the test system is E18 rat cortical neuron-glia co-culture. Description: myelination (MBP fiber length per Olig2+ nucleus), % of 1 µM DAPT response (DMSO = 0) (% of DAPT); higher = more myelination, active = 50 or more. As to conditions: 5 µM; treatment time: 8 days (DIV5-DIV13). In short, it runs like this: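 The myelination value was the continuous straight MBP fiber length per Olig2+ nucleus, scaled between 0.1 % DMSO (0) and a 1 µM positive control (100). It was measured in primary E18 rat cortical co-cultures treated with library compounds at 1 or 5 µM in myelination medium from DIV5 through DIV13. Cells were fixed in 4 % paraformaldehyde and stained for MBP, Olig2 and DAPI, and four 10X fields per well were imaged in duplicate wells.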
As to `COc1ccccc1N1CCN(CCCNc2cc(=O)n(C)c(=O)n2C)CC1` [Urapidil], the myelination is -23.7 (inactive).

Regarding `O=C(O)COCCN1CCN(C(c2ccccc2)c2ccc(Cl)cc2)CC1` (stereo not given) [Virlix], the myelination is -8.81 (inactive).

In the case of `CC(C(=O)O)c1cccc(C(=O)c2ccccc2)c1` (stereo not given) [Ketoprofen], the myelination is -3.55 (inactive).

As to `C[C@H](CS)C(=O)N1CCC[C@H]1C(=O)O` [Captopril], the myelination was -9.32 (inactive).

As for `CC(=O)/N=c1/sc(S(N)(=O)=O)nn1C` [Methazolamide], the myelination was -24.1 (inactive).

Take `NC(N)=Nc1nc(CSCC/C(N)=N/S(N)(=O)=O)cs1` [Famotidine]: the myelination is -21.2 (inactive).

As to `Cc1cccc(C)c1NC(=O)C1CCCCN1C` (stereo not given) [Mepivacaine], the myelination was -4.33 (inactive).

For `CN(Cc1cnc2nc(N)nc(N)c2n1)c1ccc(C(=O)N[C@@H](CCC(=O)O)C(=O)O)cc1` [Methotrexate], the myelination was 195 (active).

For the compound `Cc1onc(-c2ccccc2)c1-c1ccc(S(N)(=O)=O)cc1` [Valdecoxib], the myelination is -45.9 (inactive).

Regarding `C[C@H]1O[C@@H](O[C@H]2[C@@H](O)C[C@H](O[C@H]3[C@@H](O)C[C@H](O[C@H]4CC[C@@]5(C)[C@H](CC[C@@H]6[C@@H]5C[C@@H](O)[C@]5(C)[C@@H](C7=CC(=O)OC7)CC[C@]65O)C4)O[C@@H]3C)O[C@@H]2C)C[C@H](O)[C@@H]1O` [Digoxin], the myelination was 68.2.

For the compound `C/C(=C\C(=O)OCCCCCCCCC(=O)O)C[C@@H]1OC[C@H](C[C@@H]2O[C@H]2[C@@H](C)[C@H](C)O)[C@@H](O)[C@H]1O` [Mupirocin], the myelination was -11.7 (inactive).

For the compound `COc1ccccc1OCC(O)CN1CCN(CC(=O)Nc2c(C)cccc2C)CC1` (stereo not given) [Ranolazine], the myelination was -22.5 (inactive).

`CN(C)CCOC(c1ccccc1)c1ccccc1` [Diphenhydramine]: the myelination is -17.4 (inactive).

In the case of `Cc1c(O)c(=O)ccn1C` [Deferiprone], the myelination is -23.2 (inactive).

With `CN1CCCCC1CCN1c2ccccc2Sc2ccc([S+](C)[O-])cc21` (stereo not given) [Mesoridazine], the myelination was -20.4 (inactive).

Turning to `Cc1onc(-c2ccccc2)c1C(=O)N[C@@H]1C(=O)N2[C@@H]1SC(C)(C)[C@@H]2C(=O)O` [Oxacillin], the myelination was -10.5 (inactive).

For `COc1ccc(CCN(C)CCCC(C#N)(c2ccc(OC)c(OC)c2)C(C)C)cc1OC` (stereo not given) [Verapamil], the myelination was -53.6 (inactive).

`COc1ccccc1OCC(O)COC(N)=O` (stereo not given) [Methocarbamol]: the myelination is -3.49 (inactive).

As to `c1ccc(-c2ccc(C(c3ccccc3)n3ccnc3)cc2)cc1` (stereo not given) [Bifonazole], the myelination was -26.8 (inactive).

As for `Cc1nc(=O)c2cc(CN(C)c3ccc(C(=O)N[C@@H](CCC(=O)O)C(=O)O)s3)ccc2[nH]1` [Raltitrexed], the myelination was 591 (active).

For the compound `CCCNC(=O)NS(=O)(=O)c1ccc(Cl)cc1` [Chlorpropamide], the myelination was -5.62 (inactive).

As to `Cc1occc(=O)c1O` [Maltol], the myelination is -13.4 (inactive).

As for `COc1ccc(CC(C)NCC(O)c2ccc(O)c(NC=O)c2)cc1` (stereo not given) [Formoterol], the myelination is -14.5 (inactive).

Turning to `CCC(=O)O[C@@H]1CC(=O)O[C@H](C)C/C=C/C=C/[C@H](O)[C@H](C)C[C@H](CC=O)[C@H](O[C@@H]2O[C@H](C)[C@@H](O[C@H]3C[C@@](C)(O)[C@@H](OC(=O)CC)[C@H](C)O3)[C@H](N(C)C)[C@H]2O)[C@H]1OC` [Midecamycin], the myelination is 1.11 (inactive).

On to `CCc1ccc(CCOc2ccc(CC3SC(=O)NC3=O)cc2)nc1` (stereo not given) [Pioglitazone], for which the myelination was -17.1 (inactive).

In the case of `CCOC(=O)[C@H](CCc1ccccc1)N[C@@H](C)C(=O)N1[C@H](C(=O)O)C[C@@H]2CCC[C@@H]21` [Ramipril], the myelination is -8.93 (inactive).

For `CO[C@H]1/C=C/O[C@@]2(C)Oc3c(C)c(O)c4c(c3C2=O)C2=NC3(CCN(CC(C)C)CC3)NC2=C(NC(=O)/C(C)=C\C=C\[C@H](C)[C@H](O)[C@@H](C)[C@@H](O)[C@@H](C)[C@H](OC(C)=O)[C@@H]1C)C4=O` [Rifabutin], the myelination was -11.2 (inactive).

On to `CC(Cc1ccccc1)(NC(=O)CN)c1ccccc1` (stereo not given) [Remacemide], for which the myelination was -7.33 (inactive).

Take `CNCCCC12CCC(c3ccccc31)c1ccccc12` [Maprotiline]: the myelination was -25.1 (inactive).

Consider `CC1COc2c(N3CCN(C)CC3)c(F)cc3c(=O)c(C(=O)O)cn1c23` (stereo not given) [Ofloxacin], for which the myelination is -17 (inactive).
